# Test results reported in PubChem BioAssay (NCATS).
# Records with an inconclusive call do not appear. A call without a number means that no potency is given here. Active and inactive are the calls of the source. Calls follow the shape of the dose curve; as a rule, active = well fitted cell-killing curve with a large enough effect; inconclusive = small, poorly fitted or top-dose-only effect; inactive = flat fitted curve, though single readings scatter.
# Assay: Quantitative highthroughput screen to assess conditional lethalithy of NOMO1 cells grown in RPMI1640 with dialyzed fetal bovine serum (RPMI+ds) (AID 1963877); also: nearly all actives have a fitted effect of over 30% in size
# Settings: NOMO1 in RPMI+dialyzed FBS viability, ATP luminescence, 48 h; series mostly up to 45.8 µM
# Description: Assay Provider: Jason Cantor Ph.D.
# Department of Biochemistry
# University of Wisconsin-Madison, Madison, WI, USA
# Chemical screening studies have identified drug sensitivities across hundreds of cancer cell lines but most putative therapeutics fail to translate. Discovery and development of drug candidates in models that more accurately reflect nutrient levels in human blood is a major challenge. Here we performed high-throughput screens in conventional versus Human Plasma-Like Medium (HPLM) to identify compounds that were "missed" when screening using the artificial culture condition. Sets of conditional anticancer compounds spanned phases of clinical development and included non-oncology drugs were assessed. […] We also traced conditional phenotypes for several chemotherapeutics to availability of HPLM-specific metabolites and confirmed others for compounds whose reported targets are encoded by nonessential genes. Our findings establish generalizable strategies for exploiting conditional lethality in HPLM to reveal therapeutic candidates and mechanisms of action in cancer cells.
# Described herein are the results of each viability screens against three cell lines: NOMO1 (an acute myeloid leukemia cell line); P12-Ichikawa (a T-cell acute lymphoblastic leukemia); and SEM (a B-cell ALL). Each assay was screened using 3 different cell culture media: homemade human plasma-Like medium with 10% dialyzed fetal bovine serum (HPLM+ds); RPMI1640 with 10% untreated FBS and 5mM glucose (RPMI+s); and RPMI1640 with 10% dialyzed fetal bovine serum and 5 mM glucose (RPMI+ds).
# PROTOCOL TABLE (as described by Inglese J, Shamu CE and Guy RK. 2007)
# SEQUENCE No. (e.g., 1, 2, 3, etc.); […] (e.g., Cells, Incubation, Reagent, etc.); VALUE and DESCRIPTION.
# 1; Cells; 5 uL; white, solid bottom 1536-well Greiner assay plate.
# 2; Compounds; 23 nL; Kalypsis pin tool (Wako USA) equipped with a 1536-well pin head to transfer to the assay plates.
# 3; Incubation; 48 hours; 37C incubation.
# 4; Reagent; 3 uL; CellTiter Glo (Promega).
# 5; Incubation; 5 min, room temperature
# 6; Detection; Luminescence, Viewlux PerkinElmer.
# NOTES (numbers refer to Sequence numbers above)
# 1. Briefly, 5 ul of cell reagent was dispensed using a Multidrop Combi Dispenser. The NOMO1 and SEM cells were plated at 500 cells/well and the P12-Ichikawa line at 1000 cells/well.
# 2. After seeding the cells, 23 nL of MIPE 4.1 library compounds (in DMSO) were added to each plate using a Kalypsys 1536 Pintool dispenser. Bortezomib at final concentration of […] and DMSO were added to each plate as positive and negative controls respectively. For each screen, MIPE 4.1 compounds were added over an eleven-point concentration range […] in 3-fold dilutions.
# 3. Each plate was covered with a stainless steel gasketed lid to prevent evaporation and incubated for 48 hour at 37C, 95% relative humidity, and 5% CO2.
# 4-5. Three microliter CellTilter-GloTM luminescent substrate mix (Promega) reagent was added to the assay plate and incubated at room temperature for 5 min.
# 6. The luminescence signal was measured using a ViewLux (PerkinElmer) multiplate reader with a 2 second exposure time per plate. Data for each compound were normalized as percent viability such that measurements for DMSO and the empty well controls in each plate were defined as 100% and 0%, respectively.
# Potency is read from the fitted curve at half-maximal effect.
row,SMILES,Potency
1,CN(C)CCN(C)CCc1ccc(Cl)c(Cl)c1,inactive
2,NC1CC1c1ccccc1 (stereo not given),inactive
3,CCC1(c2ccc(N)cc2)CCC(=O)NC1=O (stereo not given),inactive
4,CCN1C[C@]2(OC(=O)c3ccccc3NC(C)=O)CC[C@H](OC)[C@@]34[C@H]5CC6[C@@H](OC)C[C@](O)(C(C[C@@H]23)[C@@H]14)[C@@]5(O)[C@@H]6OC,inactive
5,CC[C@@H]1[C@@H](C)O[C@@](O)([C@@H](C)[C@H](O)[C@H](C)[C@H]2OC(=O)C=CC=C[C@@H](C)[C@@H]([C@@H](C)[C@@H](O)[C@H](C)[C@@]3(O)C[C@H](O[C@H]4C[C@H](O)[C@H](O)[C@H](C)O4)[C@H](CC)[C@@H](C)O3)OC(=O)C=CC=C[C@@H]2C)C[C@H]1O[C@H]1C[C@H](O)[C@H](O)[C@H](C)O1,2.64 µM (active)
6,COc1ccc(CC2NCCc3cc(OC)c(OC)cc32)cc1OC (stereo not given),inactive
7,CC(C)(C)c1cc(C=C(C#N)C#N)cc(Br)c1O,inactive
8,CCOC(=O)c1cncn1[C@H](C)c1ccccc1,inactive
9,O=C(O)C(=O)c1cn(Cc2ccccc2)c2ccc(-c3ccc(OC(F)(F)F)cc3)cc12,inactive
10,Cc1c(N)nc([C@H](CC(N)=O)NC[C@@H](N)C(N)=O)nc1C(=O)N[C@H](C(=O)N[C@@H](C)[C@H](O)[C@@H](C)C(=O)N[C@@H](C(=O)NCCc1nc(-c2nc(C(=O)NCCC[S+](C)C)cs2)cs1)[C@@H](C)O)C(O[C@H]1O[C@H](CO)[C@H](O)[C@@H](O)[C@@H]1O[C@H]1O[C@H](CO)[C@@H](O)[C@H](OC(N)=O)[C@H]1O)c1cnc[nH]1 (stereo not given in full),2.64 µM (active)
11,O=S(=O)(F)Cc1ccccc1,inactive
12,O=C(O)c1nn(Cc2ccc(Cl)cc2Cl)c2ccccc12,inactive
13,COc1ccc(C(=O)c2c(C)n(CCN3CCOCC3)c3ccccc23)cc1,inactive
14,CC(NC(C)(C)C)C(=O)c1cccc(Cl)c1 (stereo not given),inactive
15,O=C1C=CC[C@@H]2[C@H]3CCCN4CCC[C@@H](CN12)[C@@H]34,inactive
16,O=C(NCC1CCOCC1)c1cnc(Nc2ccc(Cl)cc2Cl)nc1C(F)(F)F,inactive
17,CC1=C(O)C(=O)C=C2C1=CC=C1[C@@]2(C)CC[C@@]2(C)[C@@H]3C[C@](C)(C(=O)O)CC[C@]3(C)CC[C@]12C,2.64 µM (active)
18,C#CC1(O)CCC2C3CCC4=CC(=O)CCC4(C)C3CCC21C (stereo not given),inactive
19,O=c1[nH]c2ccc(Cl)cc2c(N[C@@H]2CN3CCC2CC3)c1-c1nc2ccccc2[nH]1,0.148 µM (active)
20,CSCC[C@@H](NC(=O)[C@@H](Cc1ccccc1)NC(=O)CNC(=O)CNC(=O)[C@@H](N)Cc1ccc(O)cc1)C(=O)O,inactive

row,SMILES,Potency
1,O=c1[nH]c2ccccc2n1C1CCN(Cc2ccc(-c3[nH]c4cc5ncnc5cc4nc3-c3ccccc3)cc2)CC1,inactive
2,CN(C)CCc1ccc(O)cc1,inactive
3,C[C@]12CC[C@H](O)CC1=CC[C@H]1[C@H]3CCC(=O)[C@@]3(C)CC[C@@H]12,inactive
4,COC1(CS(=O)c2ccccc2)CCN(CCc2c[nH]c3ccc(F)cc23)CC1 (stereo not given),inactive
5,CC(O)=C(C#N)C(=O)Nc1cc(Br)ccc1Br,inactive
6,Oc1ccc2c3c1O[C@H]1c4[nH]c5c(c4C[C@@]4(O)[C@@H](C2)N(CC2CC2)CC[C@]314)C[C@@]1(O)[C@H]2Cc3ccc(O)c4c3[C@@]1(CCN2CC1CC1)[C@H]5O4,inactive
7,CCNC(=O)CC1N=C(c2ccc(Cl)cc2)c2cc(OC)ccc2-n2c(C)nnc21 (stereo not given),inactive
8,CC(C)(O)C=CC(=O)[C@](C)(O)[C@H]1[C@H](O)C[C@]2(C)[C@@H]3CC=C4[C@@H](C=C(O)C(=O)C4(C)C)[C@]3(C)C(=O)C[C@@]12C,0.166 µM (active)
9,CC[C@@H](C(N)=O)N1CCCC1=O,inactive
10,Cc1[nH]nc2ccc(-c3cncc(OC[C@@H](N)Cc4c[nH]c5ccccc45)c3)cc12,0.743 µM (active)
11,COC1=CC(C)=C[C@@H](C)[C@@H](O)[C@@H](C)CC(C)=CC=C[C@H](OC)[C@H]([C@@H](C)[C@@H](O)[C@H](C)[C@@]2(O)C[C@@H](O)[C@H](C)[C@@H](C(C)C)O2)OC1=O,0.0743 µM (active)
12,O=P1(NCCCl)OCCCN1CCCl (stereo not given),inactive
13,CCCC(C)(COC(N)=O)COC(=O)NC(C)C (stereo not given),inactive
14,C[C@]12CC[C@H]3[C@@H](CCC4=CC(=O)CC[C@@]43C)[C@H]1CC[C@H]2OC(=O)CCC1CCCC1,inactive
15,CC(=Cc1csc(C)n1)[C@@H]1C[C@H]2O[C@]2(C)CCC[C@H](C)[C@@H](O)[C@@H](C)C(=O)C(C)(C)[C@@H](O)CC(=O)O1,inactive
16,CN1C(=O)COc2c(C(=O)NC3CN4CCC3CC4)cc(Cl)cc21 (stereo not given),inactive
17,CCNC(=O)C[C@@H]1N=C(c2ccc(Cl)cc2)c2cc(OC)ccc2-n2c(C)nnc21,9.35 µM (active)
18,COc1ccc2c(c1OC)CN1CCc3cc4c(cc3C1C2)OCO4 (stereo not given),1.66 µM (active)
19,CC(C)(C)[C@]1(O)C[C@@H]2OC(=O)C[C@@]23C(=O)O[C@@H]2OC(=O)[C@H](O)C213 (stereo not given in full),inactive
20,C[C@](O)(COc1ccc(C#N)cc1)C(=O)Nc1ccc(C#N)c(C(F)(F)F)c1,inactive
